Measurements: PubChem BioAssay (NCI)
About 83,000 compounds went through this panel and 20% of them were active in at least one assay; those are over-represented in the sample as a whole.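 Plates (96-well) were seeded with cells, treated with compound at one concentration, and incubated for 48 hours before percent growth was determined.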 A number with no mark means an inactive call. Active and inactive are the calls of the source. The calls were made as follows: active = growth percent below 10; inactive = the rest.

System: OVCAR-4 ovarian
Assay: NCI-60 one-dose screen, 48 h (100 = growth as untreated, 0 = no growth, -100 = all killed)
Conditions: 10 µM unless noted

Structure (SMILES) | growth
CC1=C(C(=O)Nc2ccccc2)C(c2cccc3ccccc23)n2c(nc3ccccc32)N1 (configuration not stated) | 42.3%
COc1ccc(NC(=O)CSc2nnc(-c3ccc(-c4nc5ccccc5[nH]4)cc3)o2)cc1 | 38.3%
COc1cc2cc(C(=O)N3C[C@@H](CCl)c4c3cc(OC(=O)N(C)CCSSCCN3CCOCC3)c3ccccc43)[nH]c2c(OC)c1OC | -36.7% (active)
CC(=O)C[n+]1cccc2c3ccccc3ccc21 | 63.8%
CC[C@]12C=CCN3CC[C@]4(C(=C(C(=O)OC)C1)Nc1cc(OC)c([C@@H]5[C@H]6O[C@H]6[C@@]6(CC)CC(C(=O)OC)=C7Nc8cc(O)ccc8[C@@]78CCN5[C@@H]68)cc14)[C@@H]32 | 14.6%
Cc1ccccc1Nc1nnc(-c2c[nH]c3ccccc23)o1 | 79.9%
COc1cncc(-c2ccc3ncnc(N4CCc5ccc(Cl)cc54)c3c2)c1 | 32%
Clc1ccc2c(NCCNC34CC5CC(CC(C5)C3)C4)ccnc2c1 | -57.3% (active)
Cn1cc(-c2cc(N)n3nc(-c4c[nH]c5ccccc45)cc3n2)c2cc(Br)ccc21 | -40.6% (active)
Cc1nn(-c2ccccc2)c2nc(C)n(CC(=O)N/N=C/c3cccc([N+](=O)[O-])c3)c(=O)c12 | 91.2%
Cc1ccc(S(=O)(=O)Nc2ccc(-c3ccc4c(c3)NC(=O)/C4=C\c3ccc[nH]3)cc2)cc1 | 83.3%
O=C1c2cccc3c(N4CCN(c5ccccc5)CC4)ccc(c23)C(=O)N1c1cccc(-c2nn(-c3ccccc3)cc2-c2nc3ccccc3s2)c1 | 99.9%
COc1ccc(-c2cc(-c3cc(C(C)C)c(O)cc3C)nn2-c2ccc(S(N)(=O)=O)cc2)cc1 | 64%
Clc1ccc(-c2nc3c4c(-c5ccccc5)c(-c5ccccc5)n(Cc5ccccc5)c4ncn3n2)cc1 | 16.4%
Cc1ccc(-c2cc(C(=O)N=Nc3c(O)[nH]c4ccc(F)cc34)c3ccccc3n2)cc1 | 1.07% (active)
COc1ccc(/C=C/c2nc3ccccc3n3c(-c4cccc([N+](=O)[O-])c4)nnc23)cc1 | -14.6% (active)
O=C(c1ccc(O)cc1)C1[C@H](c2ccc(Cl)cc2)[C@@H](c2ccccc2)NC12C(=O)Nc1ccccc12 (some centres not stated) | 9.88% (active)
N#C/C(=C1/C(=O)Nc2ccccc21)c1nnc(NC(=O)c2ccc(-n3c(=O)[nH]c4ccccc4c3=O)cc2)s1 | 31.2%
CN(C(=O)CN1C(=O)/C(=C/c2ccco2)SC1=S)C1CCS(=O)(=O)C1 (configuration not stated) | 106%

Structure (SMILES) | growth
COc1c2c(cc3c1C(CCc1ccccc1)N(C)CC3)OCO2 (configuration not stated) | 29.2%
COc1cc(C2CC(c3ccc(F)cc3)=Nc3c(N)nc(N)nc3N2)ccc1Oc1nc(Nc2ccc(F)cc2)nc(N(C)C)n1 (configuration not stated) | 23.5%
CC(C)C[C@H](NC(=O)CNC(=O)C[C@H]1O[C@@H]2OC3(C)CC[C@H]4[C@H](C)CC[C@@H]([C@H]1C)[C@@]24O3)B(O)O | 18.9%
Cc1[nH]nc2ccc3nc(-c4cnn(CCO)c4)c4c(c3c12)CCCC4 | 63.1%
CCCN(CCC)S(=O)(=O)c1ccc(C(=O)O)cc1.CCCN(CCC)S(=O)(=O)c1ccc(C(=O)O)cc1.[Cl][Pt+2][Cl].[NH2-].[NH2-] | 35.4%
COc1ccc(N=Nc2c(N)nn3c(-c4ccc5c(c4)C=S=C5)ccnc23)cc1 | 24.3%
O=C(NNC(=O)c1ccc(OCc2nc3ccc(Cl)cc3[nH]2)cc1)Nc1ccc(Cl)c(Cl)c1 | 64.5%
Cc1nc(Nc2ccccn2)sc1C1=NNC(c2ccccc2F)C1 (configuration not stated) | 74.8%
COc1ccc(-c2nc3ccccc3n2CC(=O)N=Nc2c(O)[nH]c3ccc(Br)cc23)cc1 | 91.3%
CC[C@]12C=CCN3CC[C@@]4(c5ccc(OC)cc5N(C)[C@H]4[C@@](O)(C(=O)OC)[C@@H]1OC(=O)CCC[P+](c1ccc(OC)cc1)(c1ccc(OC)cc1)c1ccc(OC)cc1)[C@@H]32 | -75.3% (active)
COc1ccc(-c2cc(C(=O)N=Nc3c(O)[nH]c4ccc(Cl)cc34)c3ccccc3n2)cc1OC | 116%
Fc1ccc(Nc2nnc(-c3c[nH]c4ccccc34)o2)cc1 | 81.1%
O=C(NN1C(=O)/C(=C/C=C/c2ccc([N+](=O)[O-])o2)SC1=S)c1ccc(O)cc1 | -99.8% (active)
Cc1cccc(-c2ccccc2Oc2ccc3nnc(Cl)n3n2)c1 | 104%
C[C@H](NC(=O)c1ccc2c(-c3ccc(C(F)(F)F)cc3)cccc2c1)c1ccccn1 | 42%
Cc1ccc(C(=O)Nc2cc(-c3ccccc3)cc(C(F)(F)F)c2)cc1C#Cc1cnc2cccnn12 | 49%
O=[N+]([O-])c1cccc(-c2nnc3c(/C=C/c4ccc(F)cc4)nc4ccccc4n23)c1 | 73.7%
O=C1Nc2cc(-c3ccc(NS(=O)(=O)c4ccc(C(F)(F)F)cc4)cc3)ccc2/C1=C/c1ccc[nH]1 | 31.5%
